Test results published in PubChem BioAssay AID624330 (Southern Research Specialized Biocontainment Screening …, 2012).
About 2,100 (0.62%) of roughly 340,000 compounds were called active.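 The calls were made as follows: active = first-screen hits whose inhibition reached a set limit at any dose in the follow-up dose series; inconclusive = inhibition above the set first-screen limit but never retested; inactive = the rest.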 The list is a sample of the results. Results with a measured potency or affinity are listed apart.

Each compound was assayed against Rac GTPase-activating protein 1 (Homo sapiens) (UniProt Q9H0H5) (assay: blockers of MgcRacGAP-driven Rac1 GTP hydrolysis – biochemical, ADP Hunter fluorescence, primary and confirmatory, confirmation (AID 624330;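 also: fluorescence reports GDP produced by GAP-driven GTP hydrolysis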)). Details: MgcRacGAP-stimulated Rac1 GTP hydrolysis, at 30 µM, active compounds read high, GST-tagged Rac1 F28L mutant substrate.
Rac GTPase-activating protein 1 (Homo sapiens), sequence (Q9H0H5 whole entry, looked up): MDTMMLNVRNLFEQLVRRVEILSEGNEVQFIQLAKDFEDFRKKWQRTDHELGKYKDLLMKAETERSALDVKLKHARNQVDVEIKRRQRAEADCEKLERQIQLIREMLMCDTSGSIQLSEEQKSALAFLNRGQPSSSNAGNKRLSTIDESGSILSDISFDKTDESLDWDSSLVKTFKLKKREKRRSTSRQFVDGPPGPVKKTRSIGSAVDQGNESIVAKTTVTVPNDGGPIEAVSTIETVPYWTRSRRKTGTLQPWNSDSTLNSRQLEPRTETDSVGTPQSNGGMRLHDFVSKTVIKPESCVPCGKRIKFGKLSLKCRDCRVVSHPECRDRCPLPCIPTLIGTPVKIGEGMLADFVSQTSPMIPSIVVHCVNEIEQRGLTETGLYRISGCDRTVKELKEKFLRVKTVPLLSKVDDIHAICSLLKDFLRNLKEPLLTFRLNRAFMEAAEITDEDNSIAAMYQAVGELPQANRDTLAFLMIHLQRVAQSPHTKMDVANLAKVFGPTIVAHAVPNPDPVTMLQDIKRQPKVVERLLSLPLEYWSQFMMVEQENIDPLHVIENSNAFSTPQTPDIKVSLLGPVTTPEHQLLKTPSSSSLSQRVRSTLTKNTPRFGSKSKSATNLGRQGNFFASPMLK

inhibition, inactive:
CCc1nc(N)c(C#N)c(-c2ccc(F)cc2)c1C 16%
O=C(Nc1ccc(C(F)(F)F)cc1)C1CC(=O)N(c2ccc3c(c2)OCCO3)C1 (stereo unspecified) 11.2%
[O-]/C(=C(\C(=S)Nc1cccc2ccccc12)[n+]1ccccc1)c1ccc(OC(F)F)cc1 8.46%
O=C(COC(=O)c1ccccc1O)Nc1ccc(OC(F)F)cc1 6.22%
Cc1ccc(S(=O)(=O)C2CCCCC2=O)cc1 (stereo unspecified) 12.8%
Nc1ccc(CCC(=O)N2CCCC2)cc1 3.67%
O=C(CNC(=O)c1cccc(F)c1)N/N=C/c1cccc([N+](=O)[O-])c1 4.45%
COc1cc(/C=N/NC(=O)c2cccc([N+](=O)[O-])c2)cc(OC)c1O 6.29%
COc1cc(/C=N/NS(=O)(=O)c2ccc(C)c([N+](=O)[O-])c2)cc([N+](=O)[O-])c1O 22.1%
CCN(CC)c1ccc(/C=N/NS(=O)(=O)c2cccc([N+](=O)[O-])c2)cc1 23.2%
Cc1c(Cl)c([N+](=O)[O-])nn1Cc1ccc(C(=O)N/N=C\c2ccccn2)o1 3.44%
O=[N+]([O-])c1cccc(/C=N/NS(=O)(=O)c2ccccc2)c1 3.56%
Cc1c(Cl)c([N+](=O)[O-])nn1Cc1ccc(C(=O)N/N=C\c2cccc(Br)c2)o1 6.83%
Cc1ccc(S(=O)(=O)N/N=C/c2ccc(O)c(O)c2)cc1[N+](=O)[O-] 30.2%
O=C(C1CCN(S(=O)(=O)N2CCCCC2)CC1)N1CCCCC1 6.28%
CC1=C(C(=O)N2CCCC(CCC(=O)NCc3ccc(F)c(F)c3)C2)OCCO1 (stereo unspecified) 6.22%
COc1ccc(/C=N/NC(=O)c2cccc([N+](=O)[O-])c2)cc1OC 7.73%
COc1ccc(/C=N/NC(=O)c2cccc([N+](=O)[O-])c2)cc1O 8.06%
Cc1cccc(NC(=O)CSc2nnc(CNC(=O)c3cccs3)o2)c1C 8.9%
CC(C)NC(=O)CSCc1c(F)cccc1Cl 9.25%
Cc1ccc(-c2nc3ccccn3c2NCc2ccc3c(c2)OCO3)cc1 11.7%
Oc1ccc(-c2nc3ncccn3c2Nc2ccc3c(c2)OCCO3)cc1 11.9%
Oc1ccc(-c2nc3ccccn3c2NCc2ccc3c(c2)OCO3)cc1 24.6%
Cc1cccc(Nc2c(-c3ccc(N4CCOCC4)cc3)nc3ncccn23)c1 7.86%
Cc1ccn2c(NCc3ccc4c(c3)OCO4)c(-c3ccc(O)cc3)nc2c1 15.5%
Cc1ccc(-c2nc3cnccn3c2Nc2ccc3c(c2)OCO3)cc1 24.2%
S=C1NC[C@H](CC2CCCCC2)N1CC1CCCCC1 5.21%
COc1c(C)cc(C(=O)C2CCCN(Cc3cccc4nccnc34)C2)cc1C (stereo unspecified) 5.94%
CCCNC(=O)Nc1nnc(C2CC2)s1 2.83%
Cc1ccc(C(=O)NCCc2ccccc2)cc1S(=O)(=O)N1CCOCC1 1.5%
CCN(CC)CCCNC(=O)c1cc2c(-c3ccc(Cl)cc3)nn(C)c2s1 15.3%
CCCN(CCC)CCNC(=O)c1cc2c(-c3ccc(Cl)cc3)nn(C)c2s1 31.8%
CCOc1ccc(-c2nnc(SCC(=O)O)n2Cc2ccccc2)cc1 8.65%
COc1ccc(C)cc1NC(=O)C(NCC1CCCO1)c1ccccc1 (stereo unspecified) 6.45%
COc1ccc(C)cc1NC(=O)CNC(c1ccccc1)c1ccccc1 1.89%
CCOc1ccc(-c2csc(NC(=O)c3cccc(N4C(=O)CCC4=O)c3)n2)cc1 1.94%
COc1ccc(Cl)cc1NC(=O)NN1CCN(C)CC1 9.05%
COc1cccc(-c2c(C(=O)N/N=C(\C)c3ccco3)nnn2-c2nonc2N)c1 3.24%
C(=N\N=C\c1cccs1)/c1cccs1 3.75%
Cc1nnc(C)n1/N=C/c1cccs1 17.6%
c1cncc(-c2nnc3n2N=C(c2cccs2)CS3)c1 7.37%
Cc1ccc(-c2n[nH]c(=S)n2/N=C/c2cccs2)cc1 25.8%
Cc1ccc(/C=N/n2c(C)nnc2C)s1 5.21%
Cc1nnc(C)n1/N=C/c1cccc([N+](=O)[O-])c1 0.71%
S=c1[nH]nc(-c2cccnc2)n1/N=C/c1ccc(Br)s1 8.12%
O=[N+]([O-])c1ccc(/C=N/n2c(-c3cccnc3)n[nH]c2=S)cc1 14.5%
O=C(CCNC(=O)c1ccco1)NCc1ccc(C(=O)O)cc1 10.3%
O=C(NCc1cccnc1)c1ccc([N+](=O)[O-])cc1 6.96%
CC1(C)CC(=O)C2=C(C1)NC(SCC(N)=O)=C(C#N)C21CCCCC1 7.26%
CCOc1ccc(OCCn2c(S(=O)(=O)O)nc3c(N)ncnc32)cc1 12.6%
Cc1ccccc1OCCn1c(S(=O)(=O)O)nc2c(N)ncnc21 9.98%
Cc1ccccc1OCCn1cnc2c(N)ncnc21 -13%
CC(C)Oc1ccc(OCCn2c(S(=O)(=O)O)nc3c(N)ncnc32)cc1 2.7%
CN1CCN(C(=O)CSc2cc(=O)n(C)c3ccccc23)CC1 6.45%
CCOC(=O)N1CCC(NC(=O)C(CC(C)C)NC(=O)C2CCCCC2)CC1 (stereo unspecified) 9.57%
Cc1ccc(S(=O)(=O)N2CCC(C(=O)NCCc3ccccn3)CC2)cc1 -0.14%
COc1cc(/C=C2/SC(=S)N(Cc3ccccc3)C2=O)cc(Cl)c1O 10%
COc1ccc(Br)cc1/C=C/C(=O)NC(=S)Nc1ccc(Cl)c(C(=O)O)c1 6.62%
COc1ccc(/C=C2\SC(N)=NC2=O)cc1Cl 1.73%
COc1cc(/C=C2\SC(c3ccccc3)=NC2=O)cc(Cl)c1O 27.3%
COc1cc(/C=C2\SC(N)=NC2=O)cc(Br)c1O 29.2%
COc1ccc(Br)cc1C(=O)NC(=S)Nc1ccc(Cl)c(C(=O)O)c1 5.62%
CC1CCCCN1C(=O)c1ccc(CS(=O)(=O)Cc2ccccc2)cc1 (stereo unspecified) 8.5%
CCN1CCN(C(=O)c2[nH]c3ccc(OC)cc3c2C)CC1 6.11%
Cc1ccc(S(=O)(=O)NCCc2c[nH]c3ccccc23)cc1 4.49%
COc1ccc(CCNC(=O)CCn2c(=O)c3cccn3c3ccc(F)cc32)c(OC)c1OC 12.9%
O=C1NCC(COc2cccc3ccccc23)O1 (stereo unspecified) -1.12%
Cn1c(O)c(N=NC(=O)CNC(=O)c2cccnc2)c2ccccc21 4.23%
CCN1C[C@@H]2[C@@H]3C(=O)N(Cc4ccccc4)C(=O)[C@@H]3[C@](C)(C1=O)N2C(=O)c1ccc(Br)cc1 7.24%
O=C(CNC(=O)c1ccc(Br)o1)Nc1ccc(F)c(S(=O)(=O)N2CCOCC2)c1 5.58%
Clc1ccc(C=NN2CCCCCC2)cc1 -2.87%
Clc1ccc(/C=N/N2CCCCC2)cc1 7.04%
CCOc1ccc(NC(=O)C(C)Oc2ccccc2C(=O)Nc2ccc(C)c(Cl)c2)cc1 (stereo unspecified) 5.67%
CC1(NC(=O)NCc2ccccc2)CCS(=O)(=O)C1 (stereo unspecified) 10.2%
O=C(c1cccc(Cl)c1)N1CCC(c2nc3ccccc3[nH]2)CC1 9.71%
O=NC1=C(c2c(O)[nH]c3ccccc23)CCCC1 5.2%
O=C1C(c2c(O)[nH]c3ccccc23)=Nc2ccccc21 8.12%
Cc1ccc(NC(=O)COc2nc(C)cs2)cc1 4.7%
CC(=O)C[C@H](O)CC(=O)[C@H]1OC(=O)CC/C=C\Cc2ccccc21 5.25%
COc1cc(CNCc2cccc3ccccc23)cc(OC)c1 25.2%
COc1cc(CNCc2ccc(C)cc2)cc(OC)c1OC 22.2%
COc1ccc(CNCc2ccccc2C(F)(F)F)cc1 29.7%
COc1cc(CNCc2ccc(OC)c(OC)c2OC)cc(OC)c1 15.6%
CCCCn1c(N)c(N(CC(C)C)C(=O)c2cccc(S(=O)(=O)N(C)c3ccccc3)c2)c(=O)[nH]c1=O 5.29%
CCOC(=O)CC(NC(=O)c1ccccc1)c1ccc(OC)cc1 (stereo unspecified) 3.97%
COCCNC(=O)c1cccc(OC2CCN(Cc3ccccc3OCCO)CC2)c1 11.3%
O=C(NC(=S)N1CCCCCC1)c1ccccc1 2.51%
COc1cc2oc(-c3ccc(O)cc3)cc(=O)c2c(O)c1OC 18.1%
COc1c(O)cc2oc(-c3ccc(O)cc3)cc(=O)c2c1O 10.2%
CS(=O)(=O)N(Cc1ccco1)CC(O)Cn1cc(C=O)c2ccccc21 (stereo unspecified) 8.31%
CCN(CC(=O)Nc1cc(C)c(Cl)cc1OC)CC(=O)NC1CCS(=O)(=O)C1 (stereo unspecified) 8.4%
COc1ccc(Cl)cc1NC(=O)CN(C)C1CCS(=O)(=O)C1 (stereo unspecified) 6.99%
COCCNC(=O)CSc1ncnc2sc(-c3ccccc3)cc12 6.39%
COCCn1c(=NC(=O)c2ccc(S(=O)(=O)N3CCOCC3)cc2)sc2cc(S(N)(=O)=O)ccc21 8.39%
FC(F)(F)c1cnc2c(-c3ccc(Cl)cc3Cl)noc2c1 10.7%
CO/N=C/C(C(C)=O)C(=O)Nc1ccc(Cl)cc1Cl (stereo unspecified) 1.68%
